Measured values taken from PubChem BioAssay (NCATS).
Several values for one entry are separate records, joined by “and”; a condition that tells them apart may be missing. Equal entries are not always repeated. Inconclusive results are not listed. Unmarked numbers belong to inactive results. Activity calls are given as the source filed them. Calls come from the whole dose curve; as a rule, active = well fitted curve in the direction sought with a large enough effect; inconclusive = small, poorly fitted or top-dose-only effect, or another doubt; inactive = no such curve, though single readings can be large or run the other way.

Assay: qHTS Assay for Identifying Gametocytocidal Compounds (AID 743244);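 for max response: actives lower the fluorescent signal which means gametocytes are killed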
Details: P. falciparum 3D7 stage III-V gametocytes, alamarBlue, 72 h; max response: stronger effect = lower value
Outline: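 Viability read-out was resazurin reduction (alamarBlue, 24 h) measured at Ex 525/Em 598 nm. Beforehand, late-stage (III-V) 3D7 P. falciparum gametocytes at 20,000 cells/well were incubated with compound 72 h at 37C under 5% CO2.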
% is set by controls: 0 for no effect and ±100 for the full control effect; potency is the fitted concentration of half-maximal effect.

Row | Structure (SMILES) | max response | Potency
1 | CC(=O)OCC(=O)[C@@]1(O)[C@H](C)C[C@H]2[C@@H]3C=C(C)C4=Cc5c(cnn5-c5ccccc5)C[C@]4(C)[C@@H]3[C@@H](O)C[C@@]21C | -18.2% | 
2 | Cc1cnc(-c2cnc(NCCNc3ccc(C#N)cn3)nc2-c2ccc(Cl)cc2Cl)[nH]1 | 11.2% | 
3 | CCC(=C(c1ccccc1)c1ccc(OCCN(C)C)cc1)c1ccccc1 | -26.2% | 
4 | COc1cc2c(Nc3ccc(NC(=O)c4ccccc4)cc3)ncnc2cc1OCCCN1CCOCC1 | -17.9% | 
5 | Cc1[nH]c2ccccc2c1CCNCc1ccc(C=CC(=O)NO)cc1 |  | 1.18 µM (active)
6 | O=C(NCCCNc1nc(Nc2cccc(NC(=O)N3CCCC3)c2)ncc1I)c1cccs1 | -18.4% and -12.2% | 
7 | CCCCc1nc2cc(C=CC(=O)NO)ccc2n1CCN(CC)CC |  | 3.72 µM (active)
8 | CC[C@H](CO)Nc1nc(NCc2ccccc2)c2ncn(C(C)C)c2n1 | -4.23% | 
9 | C=C1C(=CC=C2CCCC3(C)[C@@H]([C@H](C)C=CC=CC(O)(CC)CC)CC[C@@H]23)C[C@@H](O)C[C@@H]1O (stereo not given in full) | -8.25% | 
10 | CN1c2cc(O)c(N=NC(N)=O)cc2CC1S(=O)(=O)O (stereo not given) | 13% | 
11 | CC(C)(C)c1cc(C(C)(C)C)c(NC(=O)c2c[nH]c3ccccc3c2=O)cc1O | 7.52% | 
12 | CC(=O)c1c(C)c2cnc(Nc3ccc(N4CCNCC4)cn3)nc2n(C2CCCC2)c1=O |  | 7.43 µM (active)
13 | COc1ccc(CC2SC(=O)NC2=O)cc1C(=O)NCc1ccc(C(F)(F)F)cc1 (stereo not given) | 16.4% | 
14 | C=CCn1c(=O)c2cnc(Nc3ccc(N4CCN(C)CC4)cc3)nc2n1-c1cccc(C(C)(C)O)n1 |  | 3.32 µM (active)
15 | O=c1[nH]nc(Sc2ncc([N+](=O)[O-])s2)n1-c1ccc2c(c1)OCCO2 |  | 7.43 µM (active)
16 | Cn1c2cc(S(C)=O)sc2c2cnn(Cc3cccc(N)c3)c(=O)c21 (stereo not given) | 8.65% | 
17 | COc1cc(=C2C=c3ccccc3=N2)[nH]c1=Cc1[nH]c(C)cc1C |  | 7.43 µM (active)
18 | C1Cc2[nH]nc(-c3nn[nH]n3)c2C1 | 38.3% | 
19 | COc1cccc2nc(-c3cccs3)nc(NN3C(=O)C=C(C)C3=O)c12 | 19.8% | 
20 | O=C(C=Cc1cccnc1)NCCCCC1CCN(C(=O)c2ccccc2)CC1 | 33.6% | 
21 | C[C@@H](Oc1cc(-c2cnn(C3CCNCC3)c2)cnc1N)c1c(Cl)ccc(F)c1Cl |  | 7.43 µM (active)
22 | Cn1cc(-c2[nH]c3cc(NC(=O)[C@H](N)C4CCCCC4)cc4c3c2C=NNC4=O)cn1 |  | 23.5 µM (active)
23 | N#Cc1c(O)c2c(-c3ccc(-c4ccccc4O)cc3)csc2[nH]c1=O | 42.7% | 
24 | C1=CCOCc2cc(ccc2OCCN2CCCC2)Nc2nccc(n2)-c2cccc(c2)OCC1 | 17.1% | 
25 | CC(=O)OCCN1C(=O)c2c(C)nc3ccc(S(=O)(=O)N4CCOCC4)cc3c2C1=O | 15.6% | 
26 | CCN1CCN(CC(=O)Nc2ccc(-c3cccc4c(=O)cc(N5CCOCC5)oc34)c3sc4ccccc4c23)CC1 |  | 29.6 µM (active)
27 | Cc1ccc(-c2ncn(-c3ccc(Nc4nccc(-c5cccc(N6CCOCC6)c5)n4)cc3)n2)cn1 |  | 11.8 µM (active)
28 | CN(C)CCCN=c1c2ccccc2n(C)c2[nH]c(=O)n(C)c(=O)c12 |  | 14.8 µM (active)
29 | NC(=O)Nc1cc(-c2cccc(F)c2)sc1C(=O)N[C@H]1CCCNC1 |  | 18.7 µM (active)
30 | Nc1nccc(Oc2ccc(NC(=O)c3c[nH]cc(-c4ccc(F)cc4)c3=O)cc2F)c1Cl | -5.48% | 
